PNC inhibitor = blocks assembly of the perinucleolar compartment; PC3M PTB-GFP, PNC prevalence imaging, 16 h; hits give low values; AID 2417; 3.1% of 140,000 active; activity change (PNC), negative = inhibition, % at 10 µM;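 active = readout at or below -70, meaning at least 70% loss of cells showing the perinucleolar compartment, a nuclear body marking cancer cells; inconclusive = readout between -30 and a set limit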;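 note: plate controls were DMSO wells for no effect and camptothecin positive control wells for full effect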
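Compounds are pinned in duplicate onto adhered PC3M cells stably expressing GFP-tagged PTB and incubated 16 h at 37 C. Cells are then fixed, nuclei stained with Hoechst, and PNC-positive cells counted.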
HPGD block = inhibitors of human 15-hydroxyprostaglandin dehydrogenase (HPGD). 4.3% of 150,000 active. Potency, µM, inactives show top-dose activity change, negative = inhibition, most hits filed as inhibitors. P15428. AID 894. purified HPGD, NADH fluorescence kinetic, PGE2 substrate; note: potency is the fitted concentration of half-maximal effect
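NADH formation kinetics: reaction with 30 uM PGE2 and 1 mM NAD+ (final), 20 nM enzyme, Tris-HCl pH 8 with Tween 20, after 15 min compound preincubation at room temperature. Fluorescence change, last versus first of five reads.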
ALDH1A1 inh = inhibitors of human aldehyde dehydrogenase 1A1. P00352. Purified ALDH1A1, NADH fluorescence, propionaldehyde substrate. Potency, µM (highest dose often 75.3 µM), without a hit: top-dose activity, negative = inhibition, hits mostly inhibitors. 7.3% of 220,000 active. AID 1030;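 note: potency is the fitted concentration of half-maximal effect; plate controls were no enzyme wells and a reference inhibitor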
12-hLO inh = 12-hLO (ALOX12) enzyme inhibition | 0.12% of 150,000 active | P18054 | Potency, µM (titrated, usually from 57.1 µM), for inactives: at the top dose activity change, negative = inhibition, most hits filed as inhibitors | purified 12-hLO, xylenol orange hydroperoxide absorbance; active = well fitted curve in the direction sought with a large enough effect; inconclusive = small, poorly fitted or top-dose-only effect, or another doubt; inactive = no such curve, though single readings can be large; an effect the other way counts as inactive or inconclusive; note: potency is the fitted concentration of half-maximal effect; nearly all actives have a fitted effect of over 55% in size
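Xylenol orange chromogenic assay: hydroperoxide from 12hLO oxidises Fe(II), giving red-shifted Fe(III)-XO absorbance. Conditions: 150 nM enzyme, 40 uM arachidonic acid, 25 mM Hepes pH 7.0, 0.01% Triton X-100, 30 min, room temperature.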
IMPase Li inh = cell-permeable IMPase inhibitors with lithium potentiation; CHO-M1 cells, IP1 TR-FRET (IP-One), carbachol + lithium; Potency, µM (titrated, usually from 59.4 µM), for the others: at the top dose activity, negative = IMPase inhibition, most hits filed as inhibitors; 0.35% of 210,000 active; active = well fitted curve in the direction sought with a large enough effect; inconclusive = small, poorly fitted or top-dose-only effect, or another doubt; inactive = no such curve, though single readings can be large; an effect the other way counts as inactive or inconclusive;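 note: IP1 builds up when IMPase is blocked and the TR-FRET signal falls; potency is the fitted concentration of half-maximal effect; plate controls were basal vehicle for no effect and high inhibitor control for full effect; nearly all actives have a fitted effect of over 50% in size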
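Steps: plate 2000 CHO-M1 cells per well and culture 16–30 h; add compound and lithium; incubate 30 min, 37C; add d2-IP1 tracer and Eu cryptate anti-IP1 antibody in lysis buffer; read after 10 min at room temperature.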
IMPase cell inh = IMPase inhibition in cells. P97697. inhibition (IP1 accumulation), % at 46.1 µM. 120,000 tested, under 10 active. CHO-M1 cells, IP1 accumulation, HTRF TR-FRET ratio; active = well fitted curve in the direction sought with a large enough effect in the signal ratio, not every such curve was filed as active; inconclusive = small, poorly fitted or top-dose-only effect, or a change in a side signal; inactive = no such curve, though single readings can be large or run the other way; the % refers to the signal ratio;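 note: cells stimulated with carbachol in lithium chloride buffer; plate controls were DMSO basal wells for no effect and reference inhibitor wells for full effect; higher means more IMPase inhibition seen as more IP1 and lower FRET ratio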
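Cellular IMPase inhibition is scored as a rise in cytosolic IP1, detected by competitive TR-FRET between d2-labelled IP1 and a europium anti-IP1 antibody. M1-expressing CHO cells were stimulated with carbachol for 30 min at 37C, with lithium (50 mM LiCl) present in the buffer.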
An asterisk follows results filed as active; ? = inconclusive; · = no result given; [ ] = remark or other dose. Only some compounds are listed: those with a hit (about 11% of all), similar ones and a draw of the others. Unless noted, calls come from the whole dose curve; as a rule, active = well fitted inhibition curve with a large enough effect (not every such curve was filed as active); inconclusive = small, poorly fitted or top-dose-only effect, or another doubt; inactive = no such curve, though single readings can be large or run the other way. Unless noted, % is set by controls: 0 for no effect and ±100 for the full control effect.

SMILES	PNC inhibitor	HPGD block	ALDH1A1 inh	12-hLO inh	IMPase Li inh	IMPase cell inh
Cc1[nH]n(-c2ccccc2)c(=O)c1-c1ccc(Cl)cc1	-16	-8%	-1%	-16%	23%[38.3 µM]	4
C[C@@H](C(=O)Nc1nc(-c2ccccn2)cs1)N1C(=O)C2CCCCC2C1=O (some centres not stated)	38	25µM*	13µM*	-15%	3%[38.3 µM]	-4
CC1Cc2ccccc2N1C(=O)CSc1nnnn1C(C)C (configuration not stated)	-3	-6%	28µM*	3%	-11%[38.3 µM]	-2
O=C(NC(=S)Nc1ccc(N2CCCCC2)cc1)c1cccs1	?	32µM*	22µM*	?	4%	7
CCCOC(=O)c1c(N)sc2c1CCC2	-18	-20%	28µM*	-8%	-18%[38.3 µM]	?
O=S(=O)(c1ccccc1)N1CCC[C@@]2(CCN(Cc3cc(C(F)(F)F)cc(C(F)(F)F)c3)C2)C1	·	-8%	-12%	-8%	21%	·
CC(C)n1nnnc1SCC(=O)N1CCN(C(=O)c2ccco2)CC1	-30	-2%	25µM*	-1%	4%	-4
CC1=NN(C(N)=S)C(=O)C1N=Nc1ccccc1C (configuration not stated)	-2	-26%	5µM*	-5%	13%	?
CC1CC1C(=O)Nc1nc(-c2ccccn2)cs1 (configuration not stated)	24	14µM*	10µM*	-8%	30%[38.3 µM]	2
COc1ccc(C(=O)N2CCC[C@@]3(CCN(Cc4ccncc4)C3)C2)cc1	·	35µM*	28µM*	6%	21%	·
COCc1nnc(NC(=O)c2cc(Cl)ccc2OC)s1	35	?	?	3%	13%[38.3 µM]	1
CC1CCC(C(C)C)C(OCC(O)CN2CCOCC2)C1 (configuration not stated)	-110*	-10%	0%	3%	43%[38.3 µM]	9
COc1ccc(OC)c(NC(=O)C(=O)NCCC2=CCCCC2)c1	3	-6%	-7%	-4%	4%	·
CN[C@@H](CC(C)C)C(=O)N[C@@H]1C(=O)N[C@H](CC(N)=O)C(=O)N[C@H]2C(=O)N[C@H]3C(=O)N[C@H](C(=O)N[C@H](C(=O)O)c4cc(O)cc(O)c4-c4cc3ccc4O)[C@H](O)c3ccc(c(Cl)c3)Oc3cc2cc(c3O[C@@H]2O[C@@H](CO)[C@@H](O)[C@@H](O)[C@H]2O[C@H]2C[C@](C)(N)[C@H](O)[C@H](C)O2)Oc2ccc(cc2Cl)[C@@H]1O	·	·	·	-8%	·	1
O=Cc1ccc(OC(=O)c2cccnc2)cc1	·	·	5µM*	·	3%	·
CCOC(=O)C1=C(C)N(c2ccccc2)C(=O)/C1=C\c1cccs1	24	-2%	-9%	-2%	-10%	·
CC(=O)NCCC(=O)NCc1ccc(F)cc1	12	-9%	-10%	4%	30%[38.3 µM]	2
CCC(=O)Nc1cc(ON=C(C)C)cc([N+](=O)[O-])c1	45	-1%	-7%	-4%	-1%	·
COc1ccccc1CN1CC[C@@]2(CCCN(C(=O)c3ccco3)C2)C1	·	-7%	?	6%	23%	·
CCOC(=O)c1ccc(Cl)c(NC(=O)c2cccnc2)c1	·	·	11µM*	·	2%	·
CCOC(=O)C1CCCN(C(=O)c2ccc(OCC)cc2)C1 (configuration not stated)	-15	14µM*	-12%	-2%	-2%[38.3 µM]	-14
COc1cccc2c1[C@H](CO)N1[C@H](C#N)[C@@H]3C[C@H](C(=O)O)[C@@H]([C@@H]1C2)N3C	·	-2%	6%[13.5 µM]	-3%[11.4 µM]	-7%	·
O=C(C1CCCCC1)N1CCC(n2nnc3ccccc32)CC1	-27	-4%	14µM*	1%	2%	-3
O=C(NCc1ccc2c(c1)OCO2)c1ccco1	·	·	3%	·	11%	·
CCCN1C(=O)/C(=N\OCC(=O)Nc2ccc(C(C)C)cc2)c2ccccc21	69	-24%	0.5µM*	4%	2%	·
CC(C)CCNc1nc(N)c([N+](=O)[O-])c(NCC2CCCO2)n1 (configuration not stated)	46	-19%	11µM*	-7%	7%	·
Cn1cccc1C(=O)N1CCC2(CC1)CN(C(=O)Nc1ccccc1)C2	·	-6%	4%	-2%	2%	·
O=C(Cc1c(F)cccc1Cl)NCC1CCCO1 (configuration not stated)	-6	-7%	3%	0%	24%[38.3 µM]	10

Screens from PubChem.
